Sampled rows, rich in hits. Any-hit rate of the full collection: about 2.4%.
Pol eta inh: qHTS for Inhibitors of Polymerase Eta. Potency, µM (series often up to 114 µM), for the others: top-dose activity change, negative = inhibition, actives largely listed as inhibitors. 390,000 tested, 1.2% active. DNA polymerase eta (Homo sapiens), Q9Y253. recombinant Pol eta, fluorescent DNA replication assay; further: on the % scale 0 is the no-effect control and ±100 the full control effect
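Fluorescent replication assay: 50 nM final substrate added after a 15 min room-temperature compound preincubation with 10 nM enzyme. Signal taken at 0 min and again at 10 min.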
Pol iota inh: qHTS for Inhibitors of Polymerase Iota; DNA polymerase iota (Homo sapiens), Q9UNA4; Pol iota fluorescent replication assay, 10 min; Potency, µM (doses to about 115 µM), without a hit: at the top dose activity, negative = inhibition, hits mostly inhibitors; 390,000 tested, 1% active; AID 588590, 2011
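Pol iota at 10 nM preincubated 15 min with compounds at room temperature; reaction started with fluorescent substrate, 50 nM final. Fluorescence read kinetically at 0 and 10 min; buffer-only wells as negative control.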
L3MBTL1 block: qHTS Assay for the Inhibitors of L3MBTL1; 230,000 tested, 0.66% active; Potency, µM (series often up to 57.1 µM), for the others: top-dose activity, negative = inhibition, hits mostly inhibitors; AlphaScreen L3MBTL1–H3K9me1 peptide binding; further: on the % scale 0 is the no-effect control and ±100 the full control effect; nearly all actives have a fitted effect of over 60% in size
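Read-out is AlphaScreen signal from streptavidin donor and nickel chelate acceptor beads (10 ug/mL final each) bridging L3MBTL1 (50 nM) and biotinylated K9-monomethylated H3(1-15) peptide (75 nM), after 30 min compound exposure at room temperature.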
Pol kappa inh: qHTS for Inhibitors of Polymerase Kappa. Potency, µM (doses to about 107 µM), without a hit: top-dose activity, negative = inhibition, actives largely listed as inhibitors. 400,000 tested, 0.53% active. AID 588579, 2011. purified Pol kappa, fluorescent DNA synthesis assay, 10 min; further: on the % scale 0 is the no-effect control and ±100 the full control effect
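First, compounds were pin-transferred onto 10 nM Pol kappa. After 15 min at room temperature, substrate was added to 50 nM final. Fluorescence was then measured kinetically at 0 and 10 min.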
POLB inh: qHTS Assay for Inhibitors of DNA Polymerase Beta. Pol beta primer extension/strand displacement, fluorescence kinetic. Potency, µM (titrated, usually from 114 µM), for the others: top-dose activity change, negative = inhibition, usual class: inhibitors. 340,000 tested, 1.3% active; further: on the % scale 0 is the no-effect control and ±100 the full control effect
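Homogeneous kinetic assay of primer extension and strand displacement by 10 nM Pol beta, preincubated 15 min at room temperature with compound before 50 nM substrate (final) was added. Read at 0 and 10 min; four-parameter Hill fit.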
Numbers without * were called inactive; ? = inconclusive; nt = no result given; [ ] = another dose, or the depositor's remark. The call rests on the fitted dose curve; in most records, active means well fitted curve in the direction sought with a large enough effect; inconclusive means small, poorly fitted or top-dose-only effect, or another doubt; inactive means no such curve, though single readings can be large; an effect the other way counts as inactive or inconclusive. Potency means the concentration at half of the fitted maximal effect.

SMILES	Pol eta inh	Pol iota inh	L3MBTL1 block	Pol kappa inh	POLB inh
Cn1cc(C(=O)NCC(=O)Nc2ccccc2Br)cn1	-4%	1%	6%	-16%	nt
O=C(O)C1Cc2ccccc2CN1C(=O)COc1ccc(Cl)cc1 (configuration not stated)	32µM*	-17%	?	-20%	-27%
Cc1ccc(-n2c(CCC(=O)O)ccc2-c2cccs2)cc1	?	?	nt	-14%	35µM*
O=C(COc1ccccc1/C=C1/NC(=O)NC1=O)Nc1ccccc1	-10%	-9%	4%	11%[60.1 µM]	1%
CCOc1ccc(N=Nc2c(=O)[nH]n3c(=O)c4c([nH]c23)CCCC4)cc1	-18%	20%	-3%	-12%	50µM*
CN(C)c1ccc(N=Nc2ccccc2C(=O)OCC(=O)Nc2ccccc2C(F)(F)F)cc1	-5%	-2%	25µM*	-11%	?
NC(=O)SCC(=O)Nc1ccc(Cl)c(Cl)c1	-5%	?	1%	-14%	21%
COc1cc2ccccc2cc1C(=O)Nc1ccc(O)cc1	-3%	66%	-3%	-6%	22µM*
C=CCN1C(=O)/C(=C/c2ccc(OCC(=O)O)cc2)S/C1=N/c1nccs1	?	89µM*	-7%	0%	?
NC(C(=O)O)[C@H](O)C(=O)O (some centres not stated)	nt	nt	nt	5%[19.4 µM]	nt
COc1cc2c(cc1OC)C1O[C@](c3ccsc3)(C2)Oc2cc(-c3ccccc3)oc(=O)c21	nt	nt	nt	nt	13µM*
CCOc1ccc(CCNC(=O)C2CC=CCC2C(=O)OC(C)C)cc1OCC (configuration not stated)	-1%	18%	nt	-5%[60.1 µM]	17%
CC1OC(OCC2OC(Oc3c(-c4ccc(O)c(O)c4)oc4cc(O)cc(O)c4c3=O)C(O)C(O)C2O)C(O)C(O)C1O (configuration not stated)	nt	nt	nt	6.3µM*	nt
O=C1C2CC=C(Cl)CC2C(=O)N1CN(Cc1ccco1)CN1C(=O)C2CC=C(Cl)CC2C1=O (configuration not stated)	?	?	?	-3%	35µM*
COc1ccc(C2NC(=O)NC(C)=C2[N+](=O)[O-])cc1OC (configuration not stated)	-30%	-5%	4%	-15%	4%
Cc1ccc(S(=O)(=O)c2cc(Nc3ccccc3)ccc2O)cc1	-6%	50µM*	?	40µM*	nt
COCCNc1nc(-c2cccc(NS(C)(=O)=O)c2)nc2ccccc12	nt	nt	nt	25µM*	nt
c1ccc(Oc2nc(N3CCOCC3)nc(N3CCOCC3)n2)cc1	-11%	-29%	nt	-3%	89µM*
Clc1cc2cccnc2c2ncccc12	-11%	-20%	10µM*	1%	nt
CCCCCC(=O)N/N=C/c1ccc([N+](=O)[O-])o1	-9%	-26%	nt	-25%	6%
Nc1c(N(CCC2=CCCCC2)C(=O)Cc2ccccc2F)c(=O)[nH]c(=O)n1Cc1ccccc1	-8%	14%	1%	-5%	nt
CCCN(c1ccc(C(C)C)cc1)S(=O)(=O)c1ccc2c(c1)CCN2C(=O)CC	-17%	-17%	nt	-8%	5%
Cc1ccc(-c2nc3ccccc3[nH]2)cc1NC(=O)COc1ccc(Cl)cc1Cl	-10%	-25%	nt	-6%	20%
C=CCn1c(SCC(=O)N2CCOCC2)nc2scc(-c3ccco3)c2c1=O	32µM*	16µM*	?	?	28µM*
Fc1ccc(-n2cc(-c3ccccc3)c3c(=S)nc[nH]c32)cc1	-29%	79µM*	nt	?	4%
SMILES	Pol eta inh	Pol iota inh	L3MBTL1 block	Pol kappa inh	POLB inh
COc1cc(CNC(C)c2ccccc2)cc(Br)c1OCc1ccccc1 (configuration not stated)	-9%	18%	22%	-5%	2%
CCOc1ccc(C(c2c(C)[nH]n(-c3ccccc3)c2=O)c2c(C)[nH]n(-c3ccccc3)c2=O)cc1OC	-2%	0.71µM*	nt	-25%	-1%
CCC1Cc2cc(O)ccc2C2=C1c1ccc(O)cc1CC2CC (configuration not stated)	nt	nt	nt	-19%[60.1 µM]	nt
COc1ccc2c(c1)c(=O)oc1cc(OCC(=O)NC3CC3)ccc12	?	-51%	8%[11.4 µM]	-37%	?
CCN(CCN(C)Cl)/[N+]([O-])=N/Oc1ccc([N+](=O)[O-])cc1[N+](=O)[O-]	nt	?	nt	11%	nt
C#CCOCCOCCOCCNc1nc(N2CCN(C(=O)CCCCCCCCCCNC(=O)Cn3cc(C[C@@H](C)O)nn3)CC2)nc(N2CCN(C(=O)CCCCCCCCCCNC(=O)[C@@H]([C@H](C)CC)n3cc(CCCCCN)nn3)CC2)n1	89µM*	?	-5%	15%	nt
CCOC(=O)c1c(C)oc2nc(C)nc(Nc3cc(C)ccc3OC)c12	-19%	16%	nt	-3%	1%
COc1ccc(Cn2ccc3nc(C)c(C(=O)N4CCN(c5ccccc5OC)CC4)cc3c2=O)cc1	-18%	2%	nt	-19%	-3%
Cc1ccc(O)c2ncccc12	nt	nt	nt	-3%[19.4 µM]	nt
COc1ccc(/C(O)=C2/C(=O)C(=O)N(CCCN3CCOCC3)C2c2ccc(Cl)cc2)cc1 (configuration not stated)	-3%	nt	nt	nt	nt
COC(=O)c1c(NC(=O)C2COc3ccccc3O2)sc2c1CCN(C(C)=O)C2 (configuration not stated)	?	9%	-5%	-2%	3%
COc1cccc(NC(=O)CSc2nnc(-c3ccco3)c(-c3ccco3)n2)c1	20µM*	?	nt	50µM*	?
COc1cc(CNc2ccc(N3CCCC3)cc2)cc(Cl)c1OC	0%	29%	?	0%	-14%
COc1cccc(-c2nc3c(c(SCC(=O)N4CCOCC4)n2)Cc2c(CO)cnc(C)c2O3)c1	-14%	79µM*	nt	-38%	-9%
Cc1cc2ccccn2c1C(=O)c1ccc(N/N=C/c2ccc(C(=O)O)cc2)c([N+](=O)[O-])c1	35µM*	?	nt	-10%	?
COc1cc2c(cc1OC)-c1cc3ccc4c(c3c[n+]1CC2)OCO4	?	14µM*	0%	-21%	40µM*
CCCCCCN1C[C@@H](n2cc(C3CC3)nn2)[C@H](O)C[C@@H]1c1ccc(OC)cc1	-17%	nt	nt	nt	nt
COc1ccc(/C=C2\SC(=S)N(CCC(=O)Nc3ccc(C(=O)O)cc3)C2=O)cc1OC	32µM*	107%	nt	-9%	?
CS(=O)(=O)Oc1ccc(Br)c2cccnc12	-13%	29%	nt	-1%	30%
Cc1cc(C)c(NC(=O)CN2C(=O)c3cccnc3Oc3ccc(C)cc32)c(C)c1	2%	89µM*	nt	-2%[60.1 µM]	?

Assay outcomes: PubChem BioAssay, National Center for Advancing Translational Sciences (NCATS)
